Measured values as given in publication PMC5540273 (PLoS ONE, 2017).

Legend:
Conditions in all cases: concentration: 1 μM, replicates: in singlicate; n = 1
[1] = tested on: RPS6KA5(Kin.Dom.2-C-terminal)
[2] = tested on: T1, RSK1(Kin.Dom.1-N-terminal)
T1 construct: gene RPS6KA1

[3] = tested on: T2, RSK1(Kin.Dom.2-C-terminal)
T2 construct: gene RPS6KA1

[4] = tested on: T3, RSK2(Kin.Dom.1-N-terminal)
T3 construct: gene RPS6KA3

[5] = tested on: T4, RSK2(Kin.Dom.2-C-terminal)
T4 construct: gene RPS6KA3

[6] = tested on: T5, RSK3(Kin.Dom.1-N-terminal)
T5 construct: gene RPS6KA2

[7] = tested on: T6, RSK3(Kin.Dom.2-C-terminal)
T6 construct: gene RPS6KA2

[8] = tested on: T7, RSK4(Kin.Dom.1-N-terminal)
T7 construct: gene RPS6KA6

[9] = tested on: T8, RSK4(Kin.Dom.2-C-terminal)
T8 construct: gene RPS6KA6

S6K1 = tested on: S6K1
SBK1 = tested on: SBK1
SGK2 = tested on: SGK2
SGK3 = tested on: SGK3
SGK = tested on: SGK
SIK2 = tested on: SIK2
SIK = tested on: SIK
SLK = tested on: SLK
SNARK = tested on: T9, SNARK
T9 construct: gene NUAK2

SNRK = tested on: SNRK
SRC = tested on: SRC
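Also: KINOMEscan kinase panel screen.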

Cn1ccc2ncnc(Nc3ccc(Oc4cccc(Cl)c4)c(Cl)c3)c21
%Inh [1]: 11% | %Inh [2]: 13% | %Inh [3]: 0% | %Inh [4]: 20% | %Inh [5]: 0% | %Inh [6]: 19% | %Inh [7]: 10% | %Inh [8]: 29% | %Inh [9]: 14% | %Inh (S6K1): 0% | %Inh (SBK1): 15% | %Inh (SGK2): 11% | %Inh (SGK3): 10% | %Inh (SGK): 0% | %Inh (SIK2): 0% | %Inh (SIK): 37% | %Inh (SLK): 33% | %Inh (SNARK): 13% | %Inh (SNRK): 0% | %Inh (SRC): 12%

N#Cc1ccc(Oc2ccc(Nc3ncnc4cc[nH]c34)cc2Cl)cc1
%Inh [1]: 0% | %Inh [2]: 20% | %Inh [3]: 17% | %Inh [4]: 19% | %Inh [5]: 0% | %Inh [6]: 9% | %Inh [7]: 23% | %Inh [8]: 16% | %Inh [9]: 32% | %Inh (S6K1): 10% | %Inh (SBK1): 27% | %Inh (SGK2): 34% | %Inh (SGK3): 28% | %Inh (SGK): 31% | %Inh (SIK2): 37% | %Inh (SIK): 0% | %Inh (SLK): 7% | %Inh (SNARK): 24% | %Inh (SNRK): 38% | %Inh (SRC): 3%

O=c1cc(N2CCOCC2)nc2n(Cc3cccc(Cl)c3)ccn12 [GSK2296823]
%Inh [1]: 7% | %Inh [2]: 10% | %Inh [3]: 0% | %Inh [4]: 21% | %Inh [5]: 27% | %Inh [6]: 0% | %Inh [7]: 0% | %Inh [8]: 0% | %Inh [9]: 19% | %Inh (S6K1): 0% | %Inh (SBK1): 32% | %Inh (SGK2): 0% | %Inh (SGK3): 13% | %Inh (SGK): 0% | %Inh (SIK2): 9% | %Inh (SIK): 0% | %Inh (SLK): 0% | %Inh (SNARK): 0% | %Inh (SNRK): 5% | %Inh (SRC): 2%

Fc1ccc(-c2ncn(CCCNCc3ccccc3)c2-c2ccncc2)cc1
%Inh [1]: 7% | %Inh [2]: 0% | %Inh [3]: 22% | %Inh [4]: 0% | %Inh [5]: 22% | %Inh [6]: 16% | %Inh [7]: 21% | %Inh [8]: 0% | %Inh [9]: 31% | %Inh (S6K1): 19% | %Inh (SBK1): 0% | %Inh (SGK2): 19% | %Inh (SGK3): 0% | %Inh (SGK): 30% | %Inh (SIK2): 0% | %Inh (SIK): 9% | %Inh (SLK): 35% | %Inh (SNARK): 5% | %Inh (SNRK): 5% | %Inh (SRC): 24%

Clc1cccc(-c2nc(Nc3ccncc3)c3ccccc3n2)c1 [GW873004]
%Inh [1]: 16% | %Inh [2]: 0% | %Inh [3]: 10% | %Inh [4]: 49% | %Inh [5]: 40% | %Inh [6]: 0% | %Inh [7]: 2% | %Inh [8]: 0% | %Inh [9]: 24% | %Inh (S6K1): 0% | %Inh (SBK1): 0% | %Inh (SGK2): 11% | %Inh (SGK3): 0% | %Inh (SGK): 6% | %Inh (SIK2): 0% | %Inh (SIK): 63% | %Inh (SLK): 43% | %Inh (SNARK): 0% | %Inh (SNRK): 0% | %Inh (SRC): 0%

COC(=O)c1cccc(NC(=O)NCCNc2ccnc(Nc3ccc(F)cc3)n2)c1 [GSK1379883]
%Inh [1]: 4% | %Inh [2]: 30% | %Inh [3]: 0% | %Inh [4]: 0% | %Inh [5]: 0% | %Inh [6]: 0% | %Inh [7]: 0% | %Inh [8]: 0% | %Inh [9]: 11% | %Inh (S6K1): 0% | %Inh (SBK1): 3% | %Inh (SGK2): 0% | %Inh (SGK3): 0% | %Inh (SGK): 0% | %Inh (SIK2): 0% | %Inh (SIK): 0% | %Inh (SLK): 4% | %Inh (SNARK): 0% | %Inh (SNRK): 0% | %Inh (SRC): 0%

COC(=O)c1c(-c2ccccc2)c2cc(Cl)ccc2c(=O)n1Cc1ccc(S(C)(=O)=O)cc1
%Inh [1]: 0% | %Inh [2]: 5% | %Inh [3]: 11% | %Inh [4]: 5% | %Inh [5]: 15% | %Inh [6]: 9% | %Inh [7]: 6% | %Inh [8]: 0% | %Inh [9]: 8% | %Inh (S6K1): 0% | %Inh (SBK1): 0% | %Inh (SGK2): 0% | %Inh (SGK3): 9% | %Inh (SGK): 0% | %Inh (SIK2): 9% | %Inh (SIK): 2% | %Inh (SLK): 19% | %Inh (SNARK): 18% | %Inh (SNRK): 0% | %Inh (SRC): 23%

Fc1cccc(COc2ccc(Nc3ncnc4cc[nH]c34)cc2Cl)c1
%Inh [1]: 0% | %Inh [2]: 12% | %Inh [3]: 23% | %Inh [4]: 15% | %Inh [5]: 0% | %Inh [6]: 8% | %Inh [7]: 26% | %Inh [8]: 20% | %Inh [9]: 29% | %Inh (S6K1): 21% | %Inh (SBK1): 52% | %Inh (SGK2): 26% | %Inh (SGK3): 40% | %Inh (SGK): 23% | %Inh (SIK2): 0% | %Inh (SIK): 15% | %Inh (SLK): 34% | %Inh (SNARK): 36% | %Inh (SNRK): 21% | %Inh (SRC): 16%

Nc1n[nH]c2nnc(-c3ccccc3)cc12 [SB-517389]
%Inh [1]: 2% | %Inh [2]: 28% | %Inh [3]: 9% | %Inh [4]: 0% | %Inh [5]: 76% | %Inh [6]: 4% | %Inh [7]: 24% | %Inh [8]: 0% | %Inh [9]: 25% | %Inh (S6K1): 25% | %Inh (SBK1): 10% | %Inh (SGK2): 0% | %Inh (SGK3): 19% | %Inh (SGK): 0% | %Inh (SIK2): 0% | %Inh (SIK): 0% | %Inh (SLK): 0% | %Inh (SNARK): 0% | %Inh (SNRK): 2% | %Inh (SRC): 0%

Cn1ccc2ncnc(Oc3ccc(NC(=O)Nc4cccnc4)c(Cl)c3)c21
%Inh [1]: 13% | %Inh [2]: 0% | %Inh [3]: 41% | %Inh [4]: 1% | %Inh [5]: 0% | %Inh [6]: 0% | %Inh [7]: 17% | %Inh [8]: 0% | %Inh [9]: 3% | %Inh (S6K1): 0% | %Inh (SBK1): 0% | %Inh (SGK2): 8% | %Inh (SGK3): 0% | %Inh (SGK): 3% | %Inh (SIK2): 0% | %Inh (SIK): 19% | %Inh (SLK): 9% | %Inh (SNARK): 0% | %Inh (SNRK): 0% | %Inh (SRC): 16%

CS(=O)(=O)CCNCc1ccc(-c2ccc3ncnc(Nc4ccc(OCc5ccccc5)c(Cl)c4)c3c2)o1.Cl [GW574783]
%Inh [1]: 0% | %Inh [2]: 0% | %Inh [3]: 0% | %Inh [4]: 4% | %Inh [5]: 29% | %Inh [6]: 17% | %Inh [7]: 6% | %Inh [8]: 6% | %Inh [9]: 8% | %Inh (S6K1): 0% | %Inh (SBK1): 3% | %Inh (SGK2): 0% | %Inh (SGK3): 0% | %Inh (SGK): 11% | %Inh (SIK2): 0% | %Inh (SIK): 0% | %Inh (SLK): 25% | %Inh (SNARK): 0% | %Inh (SNRK): 0% | %Inh (SRC): 2%
